Hits are enriched below; roughly 1.5% of the tested compounds scored in any of these assays.
CCHF vOTU inh = CCHFV vOTU protease inhibition. Pep-AMC fluorescence. inhibition, % at 11.5 µM. actives 0.55% (n = 370,000). AID 651958; in the data active means inhibition above about 30%
PrPC TRFRET = cell surface PrPC inhibition, primary TR-FRET screen | P04156 | TR-FRET read-out | inhibition, % at 13.8 µM | actives 0.43% (n = 370,000); in the data active means inhibition above about 24%
VHR inh abs = inhibitors of human VHR1 phosphatase (DUSP3) | P51452 | actives 0.52% (n = 290,000) | inhibition, % at 13.3 µM | recombinant VHR phosphatase, pNPP absorbance; in the data active means inhibition above about 50%
BH1578 lux ind = inducers of Vibrio cholerae quorum light production without autoinducers. activation, % at 18.7 µM. actives 0.16% (n = 350,000). V. cholerae BH1578 lux reporter, luminescence, 6 h; in the data active means activation mostly above about 9.7%, no sharp cut-off
TcdB GH inh = TcdB glycohydrolase inhibition; actives 0.24% (n = 350,000); TcdB glycohydrolase enzymatic assay, plate reader; inhibition, % at 9.99 µM; in the data active means inhibition above about 10%
SSB-PriA inh = blocks PriA binding to SSB C-terminal tail; AlphaScreen SSBct-PriA binding, biotinylated peptide; actives 0.6% (n = 430,000); inhibition, % at 33 µM; in the data active means inhibition mostly above about 37%, no sharp cut-off; inactive means mostly below about 20%
A number is an active result; - = inactive; . = no result given; ! = not active in a repeat.

SMILES	CCHF vOTU inh	PrPC TRFRET	VHR inh abs	BH1578 lux ind	TcdB GH inh	SSB-PriA inh
C/C(=N\NC(=O)c1cccnc1)c1ccccc1	-	-	59	-	-	.
Cc1c(-n2c(O)c(C3=c4ccccc4=NC3=O)sc2=S)c(=O)n(-c2ccccc2)n1C	-	-	-	-	18	-
CCCCOCCCNC(=O)C[C@H]1C[C@@]2(C(=O)OC)C(=C[C@H](COCc3ccccc3)O[C@@H]2C)N(Cc2ccc3c(c2)OCO3)C1=O	-	-	.	.	-	.
c1ccc(C2=NNC(c3ccccn3)=NN2)nc1	-	-	.	-	-	82.0!
CCOC(=O)c1cccc(NC(=O)CCCn2c(=O)[nH]c3ccsc3c2=O)c1	.	.	.	.	.	-
CCNC(=O)OCCC12CC3CC(CC(C3)C1)C2	-	-	-	-	.	-
Cc1ccc(S(=O)(=O)N2CCCCC2C(=O)Nc2nc(-c3ccccn3)cs2)cc1 (centres undefined)	.	.	.	.	.	65
O=C(/C=C/NNC(=O)c1ccccc1)c1ccccc1	-	-	51.6	-	.	-
CN(CC#CCNC(=O)c1cn(C)nn1)Cc1ccccc1	.	.	.	.	.	-
Cc1ccc(S(=O)(=O)N2CC(CBr)=CCC2c2ccccc2)cc1 (centres undefined)	-	-	.	.	15.8	.
O=C(C1=C[C@@H](c2ccc3c(c2)OCO3)C[C@@H](OCc2ccc(CO)cc2)O1)N1CCCCC1	.	.	.	.	-	.
COC(=O)c1ccccc1C(=O)N1CCCC(C(=O)c2ccc(OC)c(OC)c2)C1 (centres undefined)	-	-	-	-	-	-
O=C1c2ccccc2C2=Nc3ccccc3SC(c3ccc(Cl)cc3)C12 (centres undefined)	-	-	-	-	-	53
O=C(NCc1ccc(Cl)cc1)C(=O)N/N=C/c1ccc(Br)cc1	-	-	52.3	-	-	.
O=C(Nc1nnc(-c2ccco2)o1)C1CC1	-	-	-	-	10.0	-
O=C(CCc1ccc(-c2ccccc2)o1)Nc1ccccc1[N+](=O)[O-]	.	.	.	.	.	84
Cc1ccn(-c2ccc(Nc3ccc(NC(=O)c4ccco4)cc3)nn2)n1	.	.	.	.	.	55.0
COc1ccc(C(=O)NC(C)c2nnc(SCC(=O)NC3CCCC3)n2C)cc1 (centres undefined)	-	-	52.9	-	-	-
N/C(=N\OC(=O)c1ccccc1F)c1cccc([N+](=O)[O-])c1	-	-	51.3	-	-	.
CCCCC1=CC2=C(c3ccco3)C(=O)C(C)(OC(=O)c3ccc(OC)cc3)C(=O)C2=CN1CCOC (centres undefined)	-	-	-	-	.	-
O=C1c2ccccc2-c2onc3ccc(N4CCCC4)c1c23	-	-	-	-	-	-
O=[N+]([O-])c1c(Nc2ccccc2O)cc(Cl)c2nonc12	-	-	-	-	-	-
O=C(Cc1ccsc1)NCC1(Sc2ccccc2)CCOCC1	.	.	.	.	.	-
c1ccc2c(C(c3ccc4c(c3)OCO4)c3c[nH]c4ccccc34)c[nH]c2c1	.	.	.	.	.	37.0
CCCC[N+]12C3C[C@H](C4[C@H](O)[C@]5(C[C@@H]41)c1ccccc1N(C)[C@@H]35)[C@H](CC)[C@H]2O (some centres undefined)	-	-	-	-	-	49
SMILES	CCHF vOTU inh	PrPC TRFRET	VHR inh abs	BH1578 lux ind	TcdB GH inh	SSB-PriA inh
Cc1onc(-c2c(F)cccc2Cl)c1C(=O)Nc1nc2c(s1)CCCC2	-	-	-	-	-	-
COc1ccc(C2=NC3(CCN(C(=O)Nc4ccc5c(c4)OCO5)CC3)NC2=O)cc1	.	.	.	.	.	-
C[C@@H](C(=O)NCc1ccccc1)N1C(=O)C2CC=CCC2C1=O (some centres undefined)	-	-	-	25	.	-
COc1cccc(C=NNc2nnc(C)n2N)c1OCc1ccccc1Cl	.	.	.	.	.	-
c1ccc(Nc2ccccc2Nc2ccccn2)nc1	-	-	-	-	-	-
O=[N+]([O-])c1cc(Cl)cc(/C=N\Nc2ccccn2)c1O	-	-	-	25	.	.
Cn1ccnc1SCC1CCN(S(=O)(=O)c2ccc3c(c2)CCCC3)CC1	.	.	.	.	.	63
COC(=O)C(C)Sc1ccc(NC(=O)c2cccc(F)c2)nn1 (centres undefined)	.	.	.	.	.	-
CCc1ccc(NC(=O)C2=CC(c3ccc(OC)cc3)=NS(=O)(=O)N2C)cc1	-	-	-	-	76	-
COc1cc(/C=N/Nc2ccc(C(=O)O)cc2)cc(OC)c1OC	-	-	-	-	-	-
O=[N+]([O-])c1cc(F)cc2cccnc12	.	.	.	.	.	54.7
Cc1cc2cc(CNC(=O)c3cccc(Br)c3)ccc2n1C	.	.	.	.	.	-
CCn1c(SCC(=O)Nc2ccc(C(C)=O)cc2)nc2nc3c(cc2c1=O)CCCC3	-	-	-	-	.	-
COc1ccc(C(=O)c2c(C(F)(F)F)oc3c2C(=O)c2ccccc2C3=O)cc1OC	63.6	-	-	-	.	-
Cc1nc2ccc(S(=O)(=O)NCCn3nc(-c4ccco4)ccc3=O)cc2s1	.	.	.	.	.	-
NC(=O)c1ccc(NC(=O)Cc2cc(=O)[nH]c(SCc3ccc(F)cc3)n2)cc1	.	.	.	.	.	-
OCCN1CCN(CC(O)COCC2COc3ccccc3O2)CC1 (centres undefined)	-	-	-	-	-	-
O=C1OCC/C1=C\c1ccc2c(c1)OCO2	-	-	52.3	-	-	-

From PubChem BioAssay
